Compounds without any hit were thinned out: in the full panel of roughly 83,000, 20% have a hit.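 Percent growth is the endpoint: 0 to 100 indicates growth inhibition (40 means 60% inhibition), 0 means no net growth, and negative values indicate cell death.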 Calls of active or inactive are those of the source. The calls were made as follows: active = growth percent below 10; inactive = the rest.
Tests used:
Test in all cases: NCI-60 one-dose screen, 48 h (100 = growth as untreated, 0 = no growth, -100 = all killed)
Settings in all cases: 10 µM unless noted
NCI-H23 lung = test system: NCI-H23 lung
NCI-H226 lung = test system: NCI-H226 lung
NCI-H322M lung = test system: NCI-H322M lung
HOP-62 NSCLC = test system: HOP-62 NSCLC
NCI-H460 lung = test system: NCI-H460 lung
HOP-92 NSCLC = test system: HOP-92 NSCLC
NCI-H522 lung = test system: NCI-H522 lung
A549/ATCC NSCLC = test system: A549/ATCC NSCLC
786-0 renal = test system: 786-0 renal
COLO 205 colon = test system: COLO 205 colon
DU-145 prostate = test system: DU-145 prostate
K-562 leukemia = test system: K-562 leukemia
MALME-3M melanoma = test system: MALME-3M melanoma
MDA-MB-231 breast = test system: MDA-MB-231 breast
RXF 393 renal = test system: RXF 393 renal
SF-268 CNS = test system: SF-268 CNS
SF-295 CNS = test system: SF-295 CNS
SF-539 CNS = test system: SF-539 CNS
UACC-257 melanoma = test system: UACC-257 melanoma
M14 melanoma = test system: M14 melanoma

Measured: growth

COc1cccc(OCC(O)CN2CCN(c3ccccc3)CC2)c1 (stereo not given)
inactive: NCI-H23 lung 106% | NCI-H226 lung 106% | NCI-H322M lung 129% | HOP-62 NSCLC 103% | NCI-H460 lung 114% | HOP-92 NSCLC 129% | NCI-H522 lung 80.3% | A549/ATCC NSCLC 114% | 786-0 renal 104% | COLO 205 colon 138% | DU-145 prostate 116% | K-562 leukemia 92.4% | MALME-3M melanoma 145% | MDA-MB-231 breast 108% | RXF 393 renal 163% | SF-268 CNS 106% | SF-295 CNS 113% | SF-539 CNS 100% | UACC-257 melanoma 134% | M14 melanoma 104%

CCCCc1n(Cc2ccc3ccccc3n2)cc[n+]1Cc1ccc2ccccc2n1
inactive: NCI-H226 lung 26.7% | NCI-H322M lung 41.4% | HOP-62 NSCLC 25.2% | NCI-H460 lung 16.5% | NCI-H522 lung 10% | A549/ATCC NSCLC 44.8% | 786-0 renal 56.9% | DU-145 prostate 40.8% | RXF 393 renal 20.8% | SF-268 CNS 19.9% | SF-295 CNS 25.2% | SF-539 CNS 16.3% | M14 melanoma 17.1%
active: NCI-H23 lung 4.77% | HOP-92 NSCLC 4.31% | COLO 205 colon -34.4% | K-562 leukemia 6.71% | MALME-3M melanoma -2.99% | MDA-MB-231 breast 9.88% | UACC-257 melanoma -11.9%

CCCCn1cnc(-c2cc(-c3ccccc3)cc(C(F)(F)F)c2)n1
inactive: NCI-H23 lung 98.1% | NCI-H226 lung 95.6% | NCI-H322M lung 99.8% | HOP-62 NSCLC 99.1% | NCI-H460 lung 99% | HOP-92 NSCLC 76% | NCI-H522 lung 93.8% | A549/ATCC NSCLC 97.8% | 786-0 renal 103% | COLO 205 colon 104% | DU-145 prostate 106% | K-562 leukemia 95.9% | MALME-3M melanoma 89.6% | MDA-MB-231 breast 106% | RXF 393 renal 99.9% | SF-268 CNS 104% | SF-295 CNS 102% | SF-539 CNS 103% | UACC-257 melanoma 96.7% | M14 melanoma 98%

[Ag].[Ag].[NH-]S(=O)(=O)c1ccc(N=Nc2cc(N=Nc3ccc(S([NH-])(=O)=O)cc3)c3c(NC(=O)C(Cl)Cl)cccc3c2OC(=O)C(Cl)Cl)cc1.[c-]1nccs1.[c-]1nccs1
active: NCI-H522 lung -86.4% | COLO 205 colon 6.93%
inactive: NCI-H23 lung 93.8% | NCI-H226 lung 90.8% | NCI-H322M lung 97.2% | HOP-62 NSCLC 78.9% | NCI-H460 lung 56.7% | HOP-92 NSCLC 60.7% | A549/ATCC NSCLC 83.5% | 786-0 renal 106% | DU-145 prostate 70.1% | K-562 leukemia 83.8% | MALME-3M melanoma 67.4% | MDA-MB-231 breast 49.5% | RXF 393 renal 71.5% | SF-268 CNS 78.6% | SF-295 CNS 81.6% | SF-539 CNS 95.7% | UACC-257 melanoma 82.4% | M14 melanoma 97.4%

COc1ccc(/C(=C\c2cc(OC)c(OC)c(OC)c2)C(=O)N2CCN(c3ccccc3)CC2)cc1O
inactive: NCI-H23 lung 99.2% | NCI-H226 lung 98.8% | NCI-H322M lung 100% | HOP-62 NSCLC 99% | NCI-H460 lung 106% | HOP-92 NSCLC 85.9% | NCI-H522 lung 84.4% | A549/ATCC NSCLC 90% | 786-0 renal 103% | COLO 205 colon 111% | DU-145 prostate 115% | K-562 leukemia 104% | MALME-3M melanoma 104% | MDA-MB-231 breast 95.1% | RXF 393 renal 98.2% | SF-268 CNS 101% | SF-295 CNS 96.2% | SF-539 CNS 92.1% | UACC-257 melanoma 93.1% | M14 melanoma 105%

O=C(/C=C/c1cn(-c2ccccc2)nc1-c1cccc(Nc2ccnc3cc(Cl)ccc23)c1)c1ccc2c(c1)OCO2
inactive: NCI-H23 lung 101% | NCI-H226 lung 99.1% | NCI-H322M lung 86.2% | HOP-62 NSCLC 107% | NCI-H460 lung 102% | HOP-92 NSCLC 88.1% | NCI-H522 lung 127% | A549/ATCC NSCLC 93.4% | 786-0 renal 99.8% | COLO 205 colon 102% | DU-145 prostate 76.8% | K-562 leukemia 66.8% | MALME-3M melanoma 38% | MDA-MB-231 breast 72.7% | RXF 393 renal 95.2% | SF-268 CNS 89.7% | SF-295 CNS 115% | SF-539 CNS 95.7% | UACC-257 melanoma 95% | M14 melanoma 111%

O=C(OCc1ccc2c(Br)cc(Br)c(O)c2n1)c1cc2ccccc2[nH]1
active: NCI-H23 lung -27.4% | NCI-H226 lung -66.5% | NCI-H460 lung -38.7% | HOP-92 NSCLC -66.4% | NCI-H522 lung -74.2% | 786-0 renal -78.2% | COLO 205 colon -74% | DU-145 prostate -91.6% | K-562 leukemia 1.14% | MALME-3M melanoma -85.5% | MDA-MB-231 breast -81.9% | RXF 393 renal -91.4% | SF-268 CNS -51.5% | SF-539 CNS -96.3% | UACC-257 melanoma -64.6% | M14 melanoma -64.7%
inactive: NCI-H322M lung 51.6% | HOP-62 NSCLC 13.7% | A549/ATCC NSCLC 14.5% | SF-295 CNS 68.5%

O=C1c2ccccc2C(=O)c2c1oc1ccc3ccccc3c21
inactive: NCI-H23 lung 33.7% | NCI-H226 lung 85.5% | NCI-H322M lung 83.1% | HOP-62 NSCLC 108% | NCI-H460 lung 44.9% | HOP-92 NSCLC 102% | NCI-H522 lung 97.5% | A549/ATCC NSCLC 60.8% | 786-0 renal 101% | COLO 205 colon 107% | DU-145 prostate 85.7% | K-562 leukemia 101% | MALME-3M melanoma 27.8% | MDA-MB-231 breast 60% | RXF 393 renal 88.2% | SF-268 CNS 76.7% | SF-295 CNS 93.7% | SF-539 CNS 78.3% | UACC-257 melanoma 77.7% | M14 melanoma 57.1%

Reference: PubChem BioAssay (NCI)
